# The supplement of paper PMC6555819
# How the values were obtained:
# Assay in all cases: PBM binding z-score (relative to random genomic background probes); higher = stronger binding; sequences stand for … in GC…GCGATTGACAGCGTAGAATGAAGG
# [1] = test system: FXR:RXRa (NR concentration 270 nM, RXRa partner concentration 90 nM)
# Summary of the method: (§1)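 Binding buffer was PBS pH 7.4 with 2% milk, 0.02% Triton X-100, 1 mM DTT, 0.2 mg/mL BSA and 0.4 mg/ml salmon testes DNA. In it, ligand-free nuclear receptor dimers were incubated 1 h on custom Agilent 4×180K protein-binding microarrays carrying double-stranded probes. Antibodies against each partner (one per run) detected binding, and z-scores were calculated against random background probes after regression normalization of scanned fluorescence.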
# [2] = test system: LXRa:RXRa (NR concentration 270 nM, RXRa partner concentration 90 nM)
# Summary of the method: as §1
# [3] = test system: LXRa homodimer (NR concentration 270 nM)
# Summary of the method: as §1
# [4] = test system: LXRb:RXRa (NR concentration 270 nM, RXRa partner concentration 90 nM)
# Summary of the method: as §1
# [5] = test system: LXRb homodimer (NR concentration 270 nM)
# Summary of the method: as §1
# [6] = test system: PPARa:RXRa (NR concentration 270 nM, RXRa partner concentration 90 nM)
# Summary of the method: as §1
# [7] = test system: PPARg:RXRa (NR concentration 180 nM, RXRa partner concentration 90 nM)
# Summary of the method: as §1
# [8] = test system: PPARg:RXRa 270nM:90nM, anti-RXR (NR concentration 270 nM, RXRa partner concentration 90 nM)
# Summary of the method: as §1
# [9] = test system: PPARg:RXRa 30nM:10nM, anti-RXR (NR concentration 30 nM, RXRa partner concentration 10 nM)
# Summary of the method: as §1
# [10] = test system: PPARg:RXRa 90nM:30nM, anti-RXR (NR concentration 90 nM, RXRa partner concentration 30 nM)
# Summary of the method: as §1
# [11] = test system: PPARg:RXRa DBDmut IVT, anti-RXR (DBD mutation: RXRa K156A/R161A, NR concentration 270 nM, RXRa partner concentration 90 nM)
# Summary of the method: as §1
# [12] = test system: PPARg:RXRa IVT, anti-PPARg (NR concentration 270 nM, RXRa partner concentration 90 nM)
# Summary of the method: as §1
# [13] = test system: PPARg DBDmut:RXRa IVT, anti-PPARg (DBD mutation: PPARg1 K132A/R137A, NR concentration 270 nM, RXRa partner concentration 90 nM)
# Summary of the method: as §1
# [14] = test system: PPARg DBDmut IVT, anti-PPARg (DBD mutation: PPARg1 K132A/R137A, NR concentration 270 nM)
# Summary of the method: as §1
# [15] = test system: PPARg homodimer (NR concentration 180 nM)
# Summary of the method: as §1
# [16] = test system: PXR:RXRa (NR concentration 270 nM, RXRa partner concentration 90 nM)
# Summary of the method: as §1
# [17] = test system: PXR homodimer (NR concentration 270 nM)
# Summary of the method: as §1
# [18] = test system: RARa:RXR (NR concentration 270 nM, RXRa partner concentration 90 nM)
# Summary of the method: as §1
# [19] = test system: RARa homodimer (NR concentration 270 nM)
# Summary of the method: as §1
# [20] = test system: RARb:RXRa (NR concentration 270 nM, RXRa partner concentration 90 nM)
# Summary of the method: as §1
Sequence,PBM binding z-score [1],PBM binding z-score [2],PBM binding z-score [3],PBM binding z-score [4],PBM binding z-score [5],PBM binding z-score [6],PBM binding z-score [7],PBM binding z-score [8],PBM binding z-score [9],PBM binding z-score [10],PBM binding z-score [11],PBM binding z-score [12],PBM binding z-score [13],PBM binding z-score [14],PBM binding z-score [15],PBM binding z-score [16],PBM binding z-score [17],PBM binding z-score [18],PBM binding z-score [19],PBM binding z-score [20]
CCGAGTACGTTATGGGGCATTCAGGCAACGGTGA,-0.345,-0.442,-0.712,-0.213,-0.602,-0.079,0.408,-0.152,-0.465,-0.83,0.389,0.0516,-0.885,-0.78,-0.751,-0.602,-0.398,-0.541,-0.162,0.16
AGAACGGGGGCACGCTGAGTTGATAGCAGAGTAG,2.62,2.67,0.116,4.87,6.59,4.42,4.48,4.86,2.39,4.05,4.63,6.15,9.13,9.69,2.35,3.72,1.03,2.98,0.451,3.1
CAAACTAGGTCAAAGGTCACAGTCGAGCCAACCA,8.05,6.81,4.49,7.06,2.03,7.83,13.8,11.1,13.2,13.2,8.58,9.39,3.19,2.73,4.25,6.88,1.29,8.53,1.9,5.89
CGAACTAGGTCATTGACCGGACAGTGAATAGTAA,5.26,4.95,2.4,3.37,0.0098,4.46,7.14,6.07,3.06,5.48,8.08,8.12,0.655,0.319,0.696,1.2,-0.102,1.93,0.169,3.61
TCTTGTAGATCAACCAGGTTAAGAAAGCCTGAGT,0.429,0.506,-0.188,0.429,-0.277,0.901,-0.376,1.51,2.7,2.07,2.07,0.996,-0.047,0.818,-0.217,0.658,0.148,0.664,0.037,0.316
ATCGAAAGGTCGAGGTGAGTATCGAGAAAGGGAA,4.43,3.37,-0.107,2.73,0.435,4.56,3.35,3.74,1.49,2.48,0.319,2.07,0.156,0.836,1.5,2.44,0.217,3.52,0.474,4.2
ATCGAAAGGTCGAGGTGACTATAGAGAAAGGGAA,4.61,3.47,0.0804,2.68,0.167,4.72,3.8,3.74,1.66,3.09,0.438,2.86,1.24,0.771,1.35,2.56,0.185,3.53,0.636,4.21
TGAAAGAGGTTATAAGATCAGGGAACGTTGCAAA,2.03,1.91,-0.395,1.33,-0.331,2.91,1.11,1.46,0.81,1.12,-0.304,0.748,-0.617,0.266,0.0455,0.781,-0.571,1.59,-0.227,1.56
CATACAGGGTCAGCTAGGCCAGAGTAGGGACGGC,4.68,2.84,-0.378,2.27,0.142,4.64,3.58,3.06,0.957,2.2,1.4,2.5,0.615,1.03,1.25,1.89,-0.17,2.74,0.0717,4.31
